According to PubChem BioAssay AID488890 (Southern Research Specialized Biocontainment Screening …, 2010):
Out of some 320,000 compounds screened, about 1,300 (0.41%) were called active. Another 3% or so got no clear call; they are omitted. No rule for the calls is given here. Only a sample is shown. Potency and affinity values are given separately.

assay: growth inhibition of non-replicating M. tuberculosis (AID 488890); settings: Mycobacterium tuberculosis non-replicating, at 25 µM, stronger effect = higher value;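 also: plate controls were DMSO cells for no effect and high antibiotic wells for full effect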

Row | SMILES | inhibition [%]
1 | N#Cc1ccc(C23CC4(C2)[C@H](CN(Cc2ccc(C(F)(F)F)cc2)[C@@H]4c2ccccc2)C3c2ccccc2)cc1 (stereo not given in full) | 19.2
2 | Cc1cc(C)c(NC(=S)N2CCN(c3ccc([N+](=O)[O-])cn3)CC2)cc1C | -3
3 | OC/C(Br)=C(\Br)CO | -3.52
4 | COc1ccc(CNC(=O)C2COc3ccccc3O2)cc1 (stereo not given) | 72.5
5 | NC(=O)c1ccc(NC(=O)C2COc3ccccc3O2)cc1 (stereo not given) | 1.12
6 | CC(C)(C)NC(=O)c1ccc(NC(=O)C2COc3ccccc3O2)cc1 (stereo not given) | 45.9
7 | COc1ccc(OC)c(NC(=O)C2COc3ccccc3O2)c1 (stereo not given) | 30.6
8 | CCOC(=O)CN1C(=O)N[C@@H](c2ccccc2)C(C(=O)OC)=C1C | -18.9
9 | COCc1ccc(C(=O)N2CCCC(N3CCN(c4ccccc4C)CC3)C2)s1 (stereo not given) | 20.7
10 | O=C1C2C3C=CC(C3)C2C(=O)N1CC1CCCO1 (stereo not given) | -0.04
11 | NC(=O)CCn1c(C(=O)c2cc(Cl)c(N)c(Cl)c2)c2ccccc2[n+]1[O-] | 7
12 | O=C(Nc1cccnc1)C1OCCc2ccccc21 (stereo not given) | -3.68
13 | COCCn1c(SCC(=O)Nc2ccc(S(=O)(=O)N(C)C)cc2)nc2ccccc21 | 0.14
14 | COc1cccc(NC(=O)CCC2CCN(C(=O)C3CC=CCC3)CC2)c1 (stereo not given) | 6.11
15 | Cc1nc(-c2cccc(S(=O)(=O)N3CCCCC3)c2)cs1 | 3.4
16 | COc1ccccc1NC(=O)c1cc(-c2cc(OC)c(OC)c(OC)c2)nc2ccccc12 | 1.97
17 | COc1ccc(/C(O)=C/C(=O)C(=O)NNC(=O)c2ccccc2)cc1 | 22.9
18 | COc1ccc(N/C(C)=C/C(=O)c2ccccc2)cc1 | 57.9
19 | C/C(=C\C(=O)c1ccc(Br)cc1)NCc1ccccc1 | 52.8
20 | C/C(=C\C(=O)c1ccc(Br)cc1)NNC(=O)c1ccc(O)cc1 | 67.2
21 | CCOc1ccc(N2CC(C(=O)NCCCc3ccccc3)CC2=O)cc1 (stereo not given) | 24.1
22 | Cc1cccc(NC(=O)Cn2cnc3sc(C)c(S(=O)(=O)N4CCC(C)CC4)c3c2=O)n1 | 7.28
23 | CCN1CCN(c2ccc(S(=O)(=O)N3CCOCC3)cc2NC(=O)c2sccc2C)CC1 | -12.4
24 | CC(=O)c1ccc(N2CCN(S(=O)(=O)c3cccc4nonc34)CC2)cc1 | 10.4
25 | O=C(O)CSc1ccccn1 | -10.9
26 | O=C(O)CCSc1ccccn1 | -2.61
27 | O=C(c1ccccc1)c1nnc(-c2ccncc2)o1 | 49.9
28 | O=C(c1nnc(-c2ccncc2)o1)c1ccccc1Cl | 72.4

Row | SMILES | inhibition [%]
29 | O=C(c1cccc(F)c1)N1CCC2(CC1)NCCc1[nH]cnc12 | -6.44
30 | CN(CC(O)COCc1cccs1)C1CCCCC1 (stereo not given) | 4.88
31 | c1ccc(-c2cc3c(ccc4nonc43)nn2)cc1 | 21
32 | O=C(O)c1cc(-c2ccccc2)nc2ccccc12 | -4.94
33 | Cc1ccc(NC(=O)CC(C)N2CCCC2)cc1 (stereo not given) | -3.18
34 | NCC(O)COCCC12CC3CC(CC(C3)C1)C2 (stereo not given) | 8.67
35 | CC(NCC(O)COCc1ccc(Cl)cc1)c1ccccc1 (stereo not given) | 78.5
36 | Cc1nnc(NC(=O)c2ccccc2NC(=O)c2ccccc2)s1 | 33.7
37 | O=C(Nc1nnc(C(F)(F)F)s1)c1cccnc1 | 27.8
38 | Cc1cc(-c2n[nH]c(=S)n2-c2ccccc2C)cs1 | -13.2
39 | COc1ccccc1NC(=O)COC(=O)/C=C/c1ccccc1[N+](=O)[O-] | 65.2
40 | COC(=O)COc1ccc(/C=C2/NC(=O)N(CC(=O)OC)C2=O)cc1 | 9.12
41 | CCN1C(=O)/C(=C/c2ccc(N3CCCC3)cc2)NC1=S | 52.1
42 | Cc1cc(C)n(-c2ccc(C(=O)Nc3cccc(S(=O)(=O)N4CCCC4)c3)cc2)n1 | -4.31
43 | C=CCn1c(SCC(=O)Nc2cc(C)cc(C)c2)nnc1-c1cnccn1 | -3.18
44 | CC[n+]1c(/C=C/Nc2ccccc2)oc2ccc(OC)cc21 | 35.5
45 | CC[n+]1c(/C=C/Nc2ccccc2)oc2ccccc21 | 67.7
46 | Cc1cc(=O)oc2c3c(cc(OCC(=O)NCc4cccnc4)c12)OC(C)(C)CC3 | 7.63
47 | CC(=O)OCCc1c2ccccc2c(CCCN(C)C)c2ccccc12 | 41.4
48 | Cc1onc(-c2c(Cl)cccc2Cl)c1C(=O)OCC(=O)c1ccccc1 | 15.6
49 | Cc1onc(-c2c(Cl)cccc2Cl)c1COC(=O)c1ccc(Cl)cc1 | 16.1
50 | Cc1c(-n2cc(C(=O)O)c(=O)c3cc(F)c(N4CCCC(O)C4)c(F)c32)c(=O)n(-c2ccccc2)n1C (stereo not given) | 0.14
51 | CCOC(=O)c1cn(C2CC2)c2c(F)c(F)c(F)cc2c1=O | -13
52 | CC1CCc2cc(F)cc3c(=O)c(C(=O)O)cn1c23 (stereo not given) | 35.4
53 | COc1c(F)c(F)cc2c(=O)c(C(=O)O)cn(C3CC3)c12 | 4.5
54 | C=CCN(CC=C)C(=O)COC(=O)c1ccc(Sc2ncn[nH]2)c([N+](=O)[O-])c1 | 43.1
55 | Cc1ccc(-c2ccc(SCC(=O)N3CCc4ccccc43)nn2)cc1 | -0.83
